Drawing on PMC7862700, “An all-to-all approach to the identification of sequence-specific readers for epigenetic DNA modifications on cytosine”, this text covers binding signal for eight sequences.

Common to all, as to assay: DAPPL (digital affinity profiling via proximity ligation, sequencing); 10 mM Tris-HCl pH 7.5, 50 mM NaCl, 1 mM DTT, 4% glycerol, room temperature, 30 min; GST-TFs on glutathione beads, 16-mer random dsDNA library, 0.1% formaldehyde crosslink after washing; high values mean tight binding
Holding throughout (details): protein: recombinant; tags: N-terminal GST; dsDNA, one strand shown

One assay deals with T1, ERF (Homo sapiens, UniProt P50548 1-548).
T1 sequence: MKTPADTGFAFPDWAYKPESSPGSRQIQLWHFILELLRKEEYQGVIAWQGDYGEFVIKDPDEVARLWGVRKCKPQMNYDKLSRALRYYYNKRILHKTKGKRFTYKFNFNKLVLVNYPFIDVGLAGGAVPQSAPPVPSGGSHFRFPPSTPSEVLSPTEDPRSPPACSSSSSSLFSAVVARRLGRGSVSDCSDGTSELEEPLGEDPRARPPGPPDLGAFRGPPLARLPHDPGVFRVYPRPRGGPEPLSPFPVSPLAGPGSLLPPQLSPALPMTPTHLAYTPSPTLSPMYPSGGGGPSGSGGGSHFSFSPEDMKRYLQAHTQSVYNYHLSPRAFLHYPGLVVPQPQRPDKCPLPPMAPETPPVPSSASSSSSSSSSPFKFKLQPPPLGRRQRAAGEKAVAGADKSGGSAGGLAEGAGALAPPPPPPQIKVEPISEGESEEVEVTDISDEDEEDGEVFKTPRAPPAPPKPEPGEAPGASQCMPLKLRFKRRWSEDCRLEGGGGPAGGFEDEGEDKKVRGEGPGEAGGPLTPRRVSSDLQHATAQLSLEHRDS
In outline: (§1)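 A tag-only sample was pooled with DNA-barcoded human transcription factors that had been expressed in yeast as GST fusions and captured on glutathione beads. The pools were incubated for 30 min at room temperature with 200 nmole of a random double-stranded 16-mer DNA library in Tris/NaCl/DTT/glycerol buffer, then washed, crosslinked with 0.1% formaldehyde, proximity-ligated (BsaI/T4 ligase, 1 h, 37 °C), PCR-amplified and sequenced on an Illumina NextSeq500. Binding signal is each hexamer's read frequency for a factor divided by its frequency for the tag-only sample.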

A further assay has as its target T2, ETV3L (Homo sapiens, UniProt Q6ZN32 1-361).
T2 sequence: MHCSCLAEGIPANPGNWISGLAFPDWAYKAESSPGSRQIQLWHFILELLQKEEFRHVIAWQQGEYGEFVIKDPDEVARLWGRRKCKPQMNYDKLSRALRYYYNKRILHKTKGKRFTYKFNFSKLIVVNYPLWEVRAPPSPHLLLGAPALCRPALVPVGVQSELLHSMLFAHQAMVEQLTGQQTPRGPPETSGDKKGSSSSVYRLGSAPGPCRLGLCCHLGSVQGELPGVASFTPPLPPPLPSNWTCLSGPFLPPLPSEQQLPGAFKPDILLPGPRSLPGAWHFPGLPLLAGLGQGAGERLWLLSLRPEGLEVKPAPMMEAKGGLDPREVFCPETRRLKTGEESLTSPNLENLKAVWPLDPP
In outline:
as §1

A further assay deals with T3, ETS2 (Homo sapiens, UniProt P15036 1-469).
T3 sequence: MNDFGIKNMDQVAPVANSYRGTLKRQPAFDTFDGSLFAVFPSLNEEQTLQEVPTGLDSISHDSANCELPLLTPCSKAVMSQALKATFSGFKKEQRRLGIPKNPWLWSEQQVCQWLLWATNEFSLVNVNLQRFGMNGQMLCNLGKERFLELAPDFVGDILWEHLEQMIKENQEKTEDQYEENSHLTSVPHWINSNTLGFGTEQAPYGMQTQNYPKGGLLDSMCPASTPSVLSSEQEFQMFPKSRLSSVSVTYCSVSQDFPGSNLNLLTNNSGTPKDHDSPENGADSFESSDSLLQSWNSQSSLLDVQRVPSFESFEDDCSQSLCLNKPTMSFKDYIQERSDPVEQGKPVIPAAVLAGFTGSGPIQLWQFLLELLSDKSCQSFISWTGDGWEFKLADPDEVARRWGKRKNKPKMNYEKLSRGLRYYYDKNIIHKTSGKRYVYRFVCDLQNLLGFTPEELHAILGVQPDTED
In outline:
as §1

A further assay has as its target T4, SPDEF (Homo sapiens, UniProt O95238 1-335).
T4 sequence: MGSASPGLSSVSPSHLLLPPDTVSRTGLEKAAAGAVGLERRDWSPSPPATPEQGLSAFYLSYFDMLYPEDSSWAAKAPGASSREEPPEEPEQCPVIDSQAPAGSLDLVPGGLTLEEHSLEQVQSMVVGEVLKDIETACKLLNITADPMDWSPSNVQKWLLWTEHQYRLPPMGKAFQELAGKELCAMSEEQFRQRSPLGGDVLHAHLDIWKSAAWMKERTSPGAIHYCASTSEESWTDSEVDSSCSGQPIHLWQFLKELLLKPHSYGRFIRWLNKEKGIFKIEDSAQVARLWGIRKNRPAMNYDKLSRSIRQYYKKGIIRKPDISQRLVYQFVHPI
An outline of the steps:
as §1

In a further assay the target is T5, ETV7 (Homo sapiens, UniProt Q9Y603 1-341).
T5 sequence: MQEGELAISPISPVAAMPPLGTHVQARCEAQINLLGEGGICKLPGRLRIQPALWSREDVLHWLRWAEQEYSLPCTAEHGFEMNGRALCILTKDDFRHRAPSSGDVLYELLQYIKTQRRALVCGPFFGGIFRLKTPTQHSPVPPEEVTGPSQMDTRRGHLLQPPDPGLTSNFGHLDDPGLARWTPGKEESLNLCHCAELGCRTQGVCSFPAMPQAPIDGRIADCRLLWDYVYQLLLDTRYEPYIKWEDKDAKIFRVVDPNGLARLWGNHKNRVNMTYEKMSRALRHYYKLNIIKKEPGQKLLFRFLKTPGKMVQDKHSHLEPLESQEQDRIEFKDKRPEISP
In outline:
as §1

For the next assay, the target named is T6, ETV3 (Homo sapiens, UniProt P41162-2 1-143).
T6 sequence: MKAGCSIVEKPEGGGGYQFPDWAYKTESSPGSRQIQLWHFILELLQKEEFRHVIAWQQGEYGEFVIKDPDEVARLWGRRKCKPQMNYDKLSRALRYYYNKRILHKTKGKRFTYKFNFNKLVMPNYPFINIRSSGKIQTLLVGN
An outline of the steps: as §1

A further assay deals with ETV6 (Homo sapiens, UniProt P41212 1-452). An outline of the steps: as §1
Sequence of ETV6 (P41212 whole entry): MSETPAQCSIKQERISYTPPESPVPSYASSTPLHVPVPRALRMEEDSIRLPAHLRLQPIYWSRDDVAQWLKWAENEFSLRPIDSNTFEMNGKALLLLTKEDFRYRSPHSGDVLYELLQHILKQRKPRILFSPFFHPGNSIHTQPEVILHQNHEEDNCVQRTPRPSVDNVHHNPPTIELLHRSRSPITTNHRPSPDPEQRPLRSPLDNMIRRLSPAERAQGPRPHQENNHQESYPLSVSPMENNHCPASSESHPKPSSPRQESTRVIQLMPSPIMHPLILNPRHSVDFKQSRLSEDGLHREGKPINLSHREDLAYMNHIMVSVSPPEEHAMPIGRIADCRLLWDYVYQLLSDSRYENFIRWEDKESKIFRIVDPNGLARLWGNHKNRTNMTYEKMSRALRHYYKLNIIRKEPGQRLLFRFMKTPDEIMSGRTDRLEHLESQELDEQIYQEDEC
The target in the next assay is T7, ELF5 (Homo sapiens, UniProt Q9UKW6-2 1-255).
T7 sequence: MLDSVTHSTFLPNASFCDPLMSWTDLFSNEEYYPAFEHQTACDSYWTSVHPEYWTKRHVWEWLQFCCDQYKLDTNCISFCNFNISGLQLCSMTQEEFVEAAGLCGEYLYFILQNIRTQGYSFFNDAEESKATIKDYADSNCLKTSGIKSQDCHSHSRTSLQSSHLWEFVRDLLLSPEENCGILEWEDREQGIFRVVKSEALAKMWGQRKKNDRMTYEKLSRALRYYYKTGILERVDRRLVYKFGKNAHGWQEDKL
An outline of the steps: as §1

For the sequence ATTGAA, the binding signal is 1.14 fold enrichment (6-mer frequency, TF over GST control) with ERF; 1.1 fold enrichment (6-mer frequency, TF over GST control) with ETV3L; 1.09 fold enrichment (6-mer frequency, TF over GST control) with ETS2; 1.07 fold enrichment (6-mer frequency, TF over GST control) with SPDEF; 1.14 fold enrichment (6-mer frequency, TF over GST control) with ETV7; 1.03 fold enrichment (6-mer frequency, TF over GST control) with ETV3. Also, in the assay with ETV6, the binding signal is 1.08 fold enrichment (6-mer frequency, TF over GST control).
On to TTTAGG, for which the binding signal with ERF is 1.22 fold enrichment (6-mer frequency, TF over GST control); with ETV3L it was 1.02 fold enrichment (6-mer frequency, TF over GST control); with ETS2, 1.11 fold enrichment (6-mer frequency, TF over GST control); with SPDEF, 1.09 fold enrichment (6-mer frequency, TF over GST control); with ETV7, 1.19 fold enrichment (6-mer frequency, TF over GST control); with ETV3, 1.07 fold enrichment (6-mer frequency, TF over GST control). In addition, the binding signal in the assay with ETV6 is 1.19 fold enrichment (6-mer frequency, TF over GST control).
As for GATAGC, the binding signal is 1.15 fold enrichment (6-mer frequency, TF over GST control) with ERF; 1.06 fold enrichment (6-mer frequency, TF over GST control) in the assay with ETV3L; 1.12 fold enrichment (6-mer frequency, TF over GST control) with ETS2; 1.05 fold enrichment (6-mer frequency, TF over GST control) with SPDEF; 1.06 fold enrichment (6-mer frequency, TF over GST control) in the assay with ETV7; 1.05 fold enrichment (6-mer frequency, TF over GST control) with ETV3. For the same sequence, in the assay with ETV6, the binding signal was 1.03 fold enrichment (6-mer frequency, TF over GST control).
As for TGCGTT, the binding signal with ERF was 1.2 fold enrichment (6-mer frequency, TF over GST control); with ETV3L, 1.11 fold enrichment (6-mer frequency, TF over GST control); in the assay with ETS2, 1.09 fold enrichment (6-mer frequency, TF over GST control); with SPDEF it was 1.08 fold enrichment (6-mer frequency, TF over GST control); in the assay with ETV7, 1.24 fold enrichment (6-mer frequency, TF over GST control); in the assay with ETV3 it was 1.06 fold enrichment (6-mer frequency, TF over GST control).
For TTAGAA, the binding signal in the assay with ERF is 1.1 fold enrichment (6-mer frequency, TF over GST control); in the assay with ETV3L, 1.07 fold enrichment (6-mer frequency, TF over GST control); with ETS2, 1.08 fold enrichment (6-mer frequency, TF over GST control); with SPDEF it was 1 fold enrichment (6-mer frequency, TF over GST control); with ETV7 it was 1.08 fold enrichment (6-mer frequency, TF over GST control); in the assay with ETV3, 1.06 fold enrichment (6-mer frequency, TF over GST control). In the assay with ETV6, the binding signal was 1.15 fold enrichment (6-mer frequency, TF over GST control).
ACACCT: the binding signal in the assay with ERF was 1.14 fold enrichment (6-mer frequency, TF over GST control); in the assay with ETV3L, 1.15 fold enrichment (6-mer frequency, TF over GST control); with ETS2, 1.05 fold enrichment (6-mer frequency, TF over GST control); with SPDEF it was 1.05 fold enrichment (6-mer frequency, TF over GST control); in the assay with ETV7, 1.11 fold enrichment (6-mer frequency, TF over GST control); with ETV3, 1.08 fold enrichment (6-mer frequency, TF over GST control). Also, the binding signal with ETV6 was 1.06 fold enrichment (6-mer frequency, TF over GST control).
On to ACACGA, for which the binding signal was 1.15 fold enrichment (6-mer frequency, TF over GST control) with ERF; 1.04 fold enrichment (6-mer frequency, TF over GST control) with ETV3L; 1.08 fold enrichment (6-mer frequency, TF over GST control) with ETS2; 1.03 fold enrichment (6-mer frequency, TF over GST control) with SPDEF; 1.11 fold enrichment (6-mer frequency, TF over GST control) with ETV7; 1.03 fold enrichment (6-mer frequency, TF over GST control) in the assay with ELF5. Also, the binding signal with ETV6 was 1.06 fold enrichment (6-mer frequency, TF over GST control).
Regarding CTATCG, the binding signal with ERF is 1.28 fold enrichment (6-mer frequency, TF over GST control); with ETV3L, 1.07 fold enrichment (6-mer frequency, TF over GST control); with ETS2 it was 1.04 fold enrichment (6-mer frequency, TF over GST control); with SPDEF it was 1.04 fold enrichment (6-mer frequency, TF over GST control); in the assay with ETV7, 1.19 fold enrichment (6-mer frequency, TF over GST control); with ETV3, 1.1 fold enrichment (6-mer frequency, TF over GST control). Also, the binding signal with ETV6 is 1.07 fold enrichment (6-mer frequency, TF over GST control).
